# Screening data from PubChem BioAssay.
# Sampled rows, rich in hits. Any-hit rate of the full collection: about 2.6%.
# Exocytosis inh = lytic granule exocytosis inhibition; TALL-104 LAMP-1 surface exposure, flow cytometry; cells stimulated with thapsigargin and PMA; inhibition, % at 10 µM; hit rate 0.66% among 360,000; AID 651702;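 active = inhibition above about 55%, limit read from the data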
# Rce1 inh = yeast Ras-converting enzyme inhibition | calls only | hit rate 0.27% among 290,000 | Q03530 | yeast membranes, quenched prenylated peptide cleavage fluorescence;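 active = fall in fluorescence gain of 50% or more versus controls, with final raw signal at or below 3038400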;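 note: plate controls were neutral control wells for no effect and wells lacking membranes for full effect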
# Platelet DG rel = modulates dense granule release in human platelets; human platelet-rich plasma, SFLLRN dense granule ATP release, luminescence; inhibition, %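 (compounds screened at 7.5 µM in platelet-rich plasma)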; hit rate 0.22% among 300,000; AID 1663;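 active = mean replicate score, as percent of positive control, at or above 50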
# PfM18AAP inh = blocks P. falciparum M18 aspartyl aminopeptidase; recombinant PfM18AAP, H-Glu-NHMec fluorogenic cleavage; inhibition, % at 7.35 µM; hit rate 1.2% among 290,000; AID 1822;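 active = inhibition above the campaign mean inhibition over all tested compounds plus 3 SD, cut at about 28% in these data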;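 note: 0% = plate median of test compound wells and 100% = 2 mM ZnCl2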
# ABHD5-PLIN5 inh = inhibitors of human ABHD5-perilipin-5 interaction | Q00G26+Q8WTS1 | Split G. princeps luciferase complementation, luminescence, 4 h | inhibition, % at 4 µM | hit rate 0.78% among 360,000 | AID 602281;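 active = inhibition above the mean inhibition across every tested compound plus 3 SD, cut at about 22% in these data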;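 note: 0% = DMSO only wells and the 100% control is not disclosed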
# Granule exo CP1 = lytic granule exocytosis inhibition; shares compounds with Exocytosis inh; TALL-104 cells, LAMP-1 externalization, flow cytometry; stimulated with PMA plus thapsigargin; inhibition, % at 10 µM; hit rate 11% among 1,500; in the data active = inhibition above about 60%;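 note: 0% = stimulated vehicle wells and 100% = unstimulated wells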
# The depositor's hits bear a star; i = inactive; / = no result given.
SMILES,Exocytosis inh,Rce1 inh,Platelet DG rel,PfM18AAP inh,ABHD5-PLIN5 inh,Granule exo CP1
Cc1ccc(N2C(=O)CC(Sc3cccs3)C2=O)cc1 (stereo not given),86.4*,i,1.8,-19.8,-0.8,-8.3
NS(=O)(=O)c1ccc(CCNCc2ccccc2OCc2ccc(Cl)cc2)cc1,56.6*,i,-5.0,-3.5,10.6,-11.3
COc1ccc2nc(C)cc(N/N=C/c3cccc(OC)c3O)c2c1,44.4,i,-23.3,7.2,9.1,/
COc1c(C(O)CC(C)C)ccc2c1C(=O)OCc1cc(C)cc(O)c1O2 (stereo not given),-5.4,i,-5.1,8.7,-4.5,/
COc1ccc(CCNC(=O)CSc2nc(N)c(C#N)c(-c3cccs3)c2C#N)cc1OC,0.7,i,-5.3,1.9,-12.5,/
CC(=O)Nc1ccc(-c2csc(-c3cccnc3)n2)cc1,5.9,i,3.9,5.0,-1.1,/
C#CCOCCOCCOCCNc1nc(N2CCN(C(=O)CCCCCCCCCCNC(=O)[C@H](CO)n3cc(CCCSC)nn3)CC2)nc(N2CCN(C(=O)CCCCCCCCCCNC(=O)[C@H](CO)n3cc(CCCSC)nn3)CC2)n1,-5.5,i,-7.4,/,8.8,/
COc1cc(C)ccc1OCc1cc(C(=O)N2CCC(c3ccc(F)cc3)C2)no1 (stereo not given),76.7*,i,-5.4,14.9,-0.8,-2.7
Oc1c(CN2CCOCC2)ccc2ccccc12,86.0*,i,3.5,8.8,13.7,-12.3
CCC(=O)Nc1cccc(C(=O)c2ccccc2)c1,2.4,i,-14.5,-2.7,2.8,/
O=C(CCN1CCN(c2ccc([N+](=O)[O-])cc2)CC1)c1ccc(Cl)cc1,84.1*,i,-7.9,-11.0,13.4,-7.6
CCOC(=O)Nc1nc(-c2ccc(F)cc2F)cs1,65.1*,i,1.5,0.2,-4.6,-13.7
CCCCn1nnnc1C(c1cccc2ccccc12)N1CCN(C/C=C/c2ccccc2)CC1 (stereo not given),57.5*,/,/,/,8.9,28.1
O=[N+]([O-])c1ccc(S(=O)(=O)CC(CN2CCOCC2)N2CCOCC2)cc1 (stereo not given),5.4,i,0.2,-6.7,3.2,/
COCc1cc(C)nc(SCc2ccc(Cl)cc2)c1C#N,69.2*,i,-0.2,-1.3,1.3,-13.2
CCC(C(=O)NCCCN(CC)Cc1ccccc1)n1nc(C)c2sc3ccccc3c2c1=O (stereo not given),57.5*,i,0.2,-6.2,13.5,-4.8
N/C(=N\N=Cc1ccc2c(c1)OCO2)NN=Cc1ccc2c(c1)OCO2,34.0,/,/,/,-29.1,/
CC1CCN(C(=O)CSc2nc3ccccc3c(=O)[nH]2)CC1,-6.1,i,12.2,0.5,1.5,/
COc1ccc(C2CC(c3cccs3)=NN2S(C)(=O)=O)cc1 (stereo not given),0.3,i,-3.3,4.0,-0.1,/
Cc1ccc(NS(=O)(=O)c2ccc(NC(=O)CSc3ccc(Cl)cc3)cc2)c(C)c1,-0.2,i,-2.3,-3.7,-12.9,/
CC1(C(=O)OCC(=O)Nc2nc(-c3ccc(F)c(F)c3)cs2)CC1(Cl)Cl (stereo not given),91.6*,i,-11.7,2.1,-10.4,100.8*
COc1ccc(CN2CCc3c([nH]c4ccccc34)C2)c(OC)c1C,55.7*,/,7.1,15.7,-3.3,-11.7
O=C(CSc1nc2ccccc2c(=O)n1CCCN1CCOCC1)Nc1ccc(Br)cc1,-2.7,/,/,/,2.6,/
CCCCC[C@H](C)N1C[C@H](COCc2ccccc2)Oc2cc(N3CC[C@H](N(C)C)C3)ccc2S1(=O)=O,52.9,/,/,/,13.3,/
O=C(N[C@@H](Cc1ccccc1)C(=O)O)c1ccc(C(F)(F)F)cc1,84.5*,i,-2.2,-12.6,-7.5,-3.1
SMILES,Exocytosis inh,Rce1 inh,Platelet DG rel,PfM18AAP inh,ABHD5-PLIN5 inh,Granule exo CP1
Cc1ccc(C)n1-c1nn(S(=O)(=O)c2ccccc2)c2cccc(F)c12,56.2*,i,8.9,0.9,-2.8,-11.6
c1ccc2c(NCCc3c[nH]c4ccccc34)c3ccccc3nc2c1,71.8*,i,-6.9,-20.6,11.3,-5.3
Cc1ccc(N(O)C(=O)NCCCCNC(=O)N(O)c2ccc(C)cc2)cc1,-1.9,i,1.1,12.4,6.7,/
COCc1c(Br)c(C)nc(OCC(=O)N/N=C/c2ccco2)c1C#N,0.9,i,-1.1,3.1,6.2,/
O=C(Nc1ccccc1NC(=O)c1ccccc1Cl)c1ccccc1Cl,-3.8,i,0.0,1.3,7.3,/
O=C(Nc1ccc(-c2cn3ccccc3n2)cc1)c1cccs1,71.9*,i,-1.3,-4.7,-0.9,48.2
Cc1c(Cl)ccc2c(C(=O)NCCN3CCCCC3)cc(-c3ccccn3)nc12,24.9,i,-4.6,-4.4,21.7,/
O=C(NC1CCCC1)C1C(c2ccc(C(F)(F)F)cc2)=Nc2ccccc2N1C(=O)c1cc2ccccc2[nH]1 (stereo not given),69.8*,/,/,/,0.2,-14.7
